Assay results taken from PubChem BioAssay (NCI).
This is part of a sample that, as a whole, favours compounds with a hit. Of some 79,000 tested, about 15% had one in any assay. The source made the active and inactive calls. Rule as the data show it: active = growth inhibition above about 70%; inactive = the rest.

Assays:
[1] = NCI Yeast Anticancer Drug Screen. Data for the mec2-1 strain (AID 157); details: S. cerevisiae mec2-1 strain, stronger effect = higher value
Method in brief: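 Mutant yeast (mec2-1) grown with compound; growth inhibition relative to vehicle control reported.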

[2] = NCI Yeast Anticancer Drug Screen. Data for the rad14 strain (AID 159);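 also: 0% = growth of vehicle-treated control cultures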; details: S. cerevisiae rad14 strain growth inhibition, stronger effect = higher value
Method in brief: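 Test compounds were applied to a repair-deficient yeast strain. Its growth was then compared with that of cultures given vehicle alone, and inhibition was expressed relative to those controls.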

[3] = NCI Yeast Anticancer Drug Screen. Data for the sgs1 mgt1 strain (AID 161);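 also: 0% = growth of cultures given vehicle only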; details: S. cerevisiae sgs1 mgt1 strain, stronger effect = higher value
Method in brief: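 Growth of a repair-deficient yeast mutant was monitored after compound treatment and expressed as inhibition relative to vehicle-treated cultures.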

[4] = NCI Yeast Anticancer Drug Screen. Data for the CLN2oe strain (AID 163);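 also: 0% = growth of vehicle-only control cultures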; details: S. cerevisiae CLN2oe strain, stronger effect = higher value
Method in brief: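 Compounds are applied to yeast harbouring a defined cell-cycle control change; reduced growth compared with vehicle-treated controls gives the value.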

[5] = NCI Yeast Anticancer Drug Screen. Data for the cln2 rad14 strain (AID 165);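 also: 0% = growth equal to vehicle treated cultures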; details: S. cerevisiae cln2 rad14 strain, stronger effect = higher value
Method in brief: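 Readout is yeast growth inhibition versus vehicle-treated controls, using a strain with cln2 and rad14 alterations exposed to compound.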

[6] = NCI Yeast Anticancer Drug Screen. Data for the bub3 strain (AID 167); details: S. cerevisiae bub3 mutant strain, stronger effect = higher value
Method in brief: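 Yeast carrying a defined mutation is treated with each compound, and growth is compared with that of vehicle-exposed cells to give inhibition.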

[7] = NCI Yeast Anticancer Drug Screen. Data for the wt2 strain (AID 169);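 also: 0% = growth of vehicle-treated yeast cultures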; details: S. cerevisiae wt2 strain growth inhibition, stronger effect = higher value
Method in brief: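 Against vehicle-treated controls, the growth of yeast exposed to each compound was compared, and the inhibition was recorded.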

[8] = NCI Yeast Anticancer Drug Screen. Data for the mlh1 rad18 strain (AID 175); details: S. cerevisiae mlh1 rad18 strain growth inhibition, stronger effect = higher value
Method in brief: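 Genetically defined yeast (DNA repair-deficient) exposed to compounds; growth inhibition determined relative to vehicle.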

[9] = NCI Yeast Anticancer Drug Screen. Data for the rad18 strain (AID 177); details: S. cerevisiae rad18 mutant growth inhibition, stronger effect = higher value
Method in brief: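 Vehicle-treated cultures served as the baseline for scoring compound-induced growth inhibition in DNA-repair-mutant yeast.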

[10] = NCI Yeast Anticancer Drug Screen. Data for the rad52 strain (AID 147);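 also: 0% = growth of vehicle-treated control cultures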; details: S. cerevisiae rad52 mutant growth inhibition, stronger effect = higher value
Method in brief: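 The repair-mutant yeast strain was incubated with compounds, then growth was read and inhibition derived relative to vehicle.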

[11] = NCI Yeast Anticancer Drug Screen. Data for the wt1 strain (AID 149);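 also: 0% = growth of vehicle-treated wt1 cultures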; details: S. cerevisiae wt1 strain (SPY 50644) growth inhibition, stronger effect = higher value
Method in brief: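 wt1 yeast, compound-treated; % growth inhibition vs vehicle control.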

[12] = NCI Yeast Anticancer Drug Screen. Data for the rad50EPP+ strain (AID 151);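 also: 0% = growth of vehicle-treated control cultures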; details: S. cerevisiae rad50 mutant strain, stronger effect = higher value
Method in brief: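 Vehicle-normalised growth inhibition; rad50EPP+ yeast strain, altered in DNA damage repair, compound-treated.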

[13] = NCI Yeast Anticancer Drug Screen. Data for the mgt1 strain (AID 153); details: S. cerevisiae mgt1 mutant growth inhibition, stronger effect = higher value
Method in brief: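 Vehicle-normalized growth inhibition is determined in mgt1 yeast, a strain selected for a defined alteration in DNA repair or cell cycle control.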

[14] = NCI Yeast Anticancer Drug Screen. Data for the rad50 strain (AID 155);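 also: 0% = growth of vehicle-only cultures of the same strain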; details: S. cerevisiae rad50 strain growth inhibition, stronger effect = higher value
Method in brief: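 Genetically altered yeast (DNA repair pathway); compound treatment; growth inhibition vs vehicle ctrl.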

[15] = NCI Yeast Anticancer Drug Screen. Data for the mlh1 strain (AID 171);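 also: 0% = growth of vehicle-treated control cultures of the same strain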; details: S. cerevisiae mlh1 strain growth inhibition, stronger effect = higher value
Method in brief: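 Measured: yeast growth. Reference: vehicle-treated controls. Organism: strain with a defined alteration affecting DNA damage repair or cell cycle control, treated with compound.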

[16] = NCI Yeast Anticancer Drug Screen. Data for the sgs1 strain (AID 173);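 also: 0% = growth of vehicle-only control cultures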; details: S. cerevisiae sgs1 mutant, stronger effect = higher value
Method in brief: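 Each compound was added to cultures of the altered yeast strain. Growth was recorded, and inhibition was derived by comparison with vehicle controls.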

[17] = at 5.0 µM (retest, dose inferred, filed as 0.5)
[18] = at 50.0 µM (retest, dose inferred, filed as 5.0)

Measured: growth inhibition

CNC(=O)OCc1c(COC(=O)NC)c(-c2ccc(Cl)cc2)n2c1CCC2
inactive: [1]; [17] 0% | [1]; at 11.0 µM -37% | [1]; at 33.0 µM -36% | [1]; [18] 6% | [1]; at 50.0 µM 44.7% | [2]; at 1.2 µM -34% | [2]; at 3.7 µM -31% | [2]; at 11.0 µM -39% | [2]; at 33.0 µM 2% | [3]; [17] 33% | [3]; [18] 69% | [3]; at 50.0 µM 57.5% | [4]; at 1.2 µM -21% | [4]; at 3.7 µM -1% | [4]; at 11.0 µM -9% | [4]; at 33.0 µM -6% | [5]; [17] 30% | [5]; [18] 38% | [6]; at 1.2 µM -53% | [6]; at 3.7 µM -69% | [6]; [17] 36% | [6]; at 11.0 µM -55% | [6]; at 33.0 µM -17% | [6]; [18] 33% | [6]; at 50.0 µM 23% | [7]; at 1.2 µM -31% | [7]; at 3.7 µM -11% | [7]; at 11.0 µM -26% | [7]; at 33.0 µM -10% | [8]; [17] 4% | [8]; [18] 5% | [9]; at 1.2 µM -28% | [9]; at 3.7 µM -30% | [9]; at 11.0 µM -53% | [9]; at 33.0 µM -42%
active: [1]; at 100.0 µM 87% | [2]; at 100.0 µM 98% | [4]; at 100.0 µM 94% | [5]; at 50.0 µM 84% | [6]; at 100.0 µM 94% | [7]; at 100.0 µM 97% | [8]; at 50.0 µM 74.3% | [9]; at 100.0 µM 97%

OCc1ccccc1Cc1ccccc1
active: [14]; at 50.0 µM 87.9% | [8]; at 50.0 µM 79.6%
inactive: [10]; at 1.2 µM -4% | [10]; at 3.7 µM 0% | [10]; at 11.0 µM -2% | [10]; at 33.0 µM -3% | [10]; at 100.0 µM -3% | [11]; at 1.2 µM 0% | [11]; at 3.7 µM -1% | [11]; at 11.0 µM 0% | [11]; at 33.0 µM -2% | [11]; at 100.0 µM -7% | [12]; at 1.2 µM 2% | [12]; at 3.7 µM 2% | [12]; at 11.0 µM 8% | [12]; at 33.0 µM 12% | [12]; at 100.0 µM 30% | [13]; at 1.2 µM -3% | [13]; at 3.7 µM -5% | [13]; at 11.0 µM -2% | [13]; at 33.0 µM 12% | [13]; at 100.0 µM -10% | [14]; at 1.2 µM -1% | [14]; at 3.7 µM 0% | [14]; [17] 7% | [14]; at 11.0 µM -1% | [14]; at 33.0 µM -3% | [14]; [18] 21% | [14]; at 100.0 µM -6% | [1]; at 1.2 µM -1% | [1]; at 3.7 µM 2% | [1]; [17] -2% | [1]; at 11.0 µM -4% | [1]; at 33.0 µM -6% | [1]; [18] -17% | [1]; at 50.0 µM 53.4% | [1]; at 100.0 µM -6% | [2]; at 1.2 µM -1% | [2]; at 3.7 µM -1% | [2]; at 11.0 µM 0% | [2]; at 33.0 µM -2% | [2]; at 100.0 µM -3% | [3]; [17] 0% | [3]; [18] 50% | [3]; at 50.0 µM 60.5% | [4]; at 1.2 µM -7% | [4]; at 3.7 µM 0% | [4]; at 11.0 µM -2% | [4]; at 33.0 µM -5% | [4]; at 100.0 µM -7% | [5]; [17] 5% | [5]; [18] -2% | [5]; at 50.0 µM 32.9% | [6]; at 1.2 µM 2% | [6]; at 3.7 µM -1% | [6]; [17] 12% | [6]; at 11.0 µM 5% | [6]; at 33.0 µM 1% | [6]; [18] 40% | [6]; at 50.0 µM 65.8% | [6]; at 100.0 µM -9% | [7]; at 1.2 µM 0% | [7]; at 3.7 µM 0% | [7]; at 11.0 µM 0% | [7]; at 33.0 µM -2% | [7]; at 100.0 µM -7% | [15]; at 1.2 µM -1% | [15]; at 3.7 µM -1% | [15]; at 11.0 µM 0% | [15]; at 33.0 µM -2% | [15]; at 100.0 µM -3% | [8]; [17] 3% | [8]; [18] 63% | [9]; at 1.2 µM -1% | [9]; at 3.7 µM 0% | [9]; at 11.0 µM -16% | [9]; at 33.0 µM -2% | [9]; at 100.0 µM -6%

CS(=O)(=O)SCc1ccc([N+](=O)[O-])cc1
active: [10]; at 11.0 µM 90% | [10]; at 33.0 µM 99% | [10]; at 100.0 µM 97% | [11]; at 33.0 µM 99% | [11]; at 100.0 µM 98% | [12]; at 11.0 µM 97% | [12]; at 33.0 µM 99% | [12]; at 100.0 µM 97% | [13]; at 33.0 µM 99% | [13]; at 100.0 µM 98% | [14]; at 11.0 µM 97% | [14]; at 33.0 µM 99% | [14]; [18] 93% | [14]; at 50.0 µM 97.9% | [14]; at 100.0 µM 97% | [1]; at 11.0 µM 85% | [1]; at 33.0 µM 99% | [1]; [18] 96% | [1]; at 50.0 µM 98% | [1]; at 100.0 µM 97% | [2]; at 33.0 µM 99% | [2]; at 100.0 µM 97% | [3]; [18] 95% | [3]; at 50.0 µM 98.1% | [4]; at 33.0 µM 98% | [4]; at 100.0 µM 97% | [5]; [18] 94% | [5]; at 50.0 µM 96.5% | [6]; at 11.0 µM 97% | [6]; at 33.0 µM 99% | [6]; [18] 94% | [6]; at 50.0 µM 98.8% | [6]; at 100.0 µM 96% | [7]; at 33.0 µM 99% | [7]; at 100.0 µM 97% | [16]; at 11.0 µM 97% | [16]; at 33.0 µM 99% | [16]; at 100.0 µM 97% | [8]; [18] 93% | [8]; at 50.0 µM 98% | [9]; at 11.0 µM 90% | [9]; at 33.0 µM 99% | [9]; at 100.0 µM 97%
inactive: [10]; at 1.2 µM 7% | [10]; at 3.7 µM 30% | [11]; at 1.2 µM -5% | [11]; at 3.7 µM 1% | [11]; at 11.0 µM 38% | [12]; at 1.2 µM 8% | [12]; at 3.7 µM 57% | [13]; at 1.2 µM -2% | [13]; at 3.7 µM -4% | [13]; at 11.0 µM 61% | [14]; at 1.2 µM 1% | [14]; at 3.7 µM 41% | [14]; [17] 20% | [1]; at 1.2 µM 3% | [1]; at 3.7 µM 4% | [1]; [17] -25% | [2]; at 1.2 µM 5% | [2]; at 3.7 µM 18% | [2]; at 11.0 µM 69% | [3]; [17] -11% | [4]; at 1.2 µM -2% | [4]; at 3.7 µM 7% | [4]; at 11.0 µM 57% | [5]; [17] -35% | [6]; at 1.2 µM 6% | [6]; at 3.7 µM 40% | [6]; [17] 51% | [7]; at 1.2 µM -1% | [7]; at 3.7 µM -3% | [7]; at 11.0 µM 69% | [16]; at 1.2 µM -3% | [16]; at 3.7 µM 39% | [8]; [17] -31% | [9]; at 1.2 µM 7% | [9]; at 3.7 µM 29%
